# From PubChem BioAssay (NCATS)
# Results filed as inconclusive are left out. A call without a number means that no potency is given here. Activity calls are given as the source filed them. Unless noted, calls follow the shape of the dose curve; as a rule, active = well fitted curve in the direction sought with a large enough effect; inconclusive = small, poorly fitted or top-dose-only effect, or another doubt; inactive = no such curve, though single readings can be large; an effect the other way counts as inactive or inconclusive.
# Tests used:
# [1] = molecular target: Voltage-gated inwardly rectifying potassium channel KCNH2 (Homo sapiens) (UniProt Q12809); assay: qHTS Assay for Small Molecule Inhibitors of the Human hERG Channel Activity (AID 588834);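 also: top concentration of the series differs between compounds; lower thallium flux fluorescence means stronger hERG block; nearly all actives have a fitted effect of over 50% in size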
# How it was run: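 Kinetic FDSS fluorescence; U2OS + hERG BacMam (~100 virus particles/cell); FluxOR Tl+ flux; ~10 min cpd; AC50 (Hill).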
# [2] = molecular target: Luciferin 4-monooxygenase (Photinus pyralis) (UniProt P08659); assay: Biochemical firefly luciferase enzyme assay for NPC (AID 624030); also: nearly all actives have a fitted effect of over 70% in size; also: potency is read from the fitted curve at half-maximal effect
# How it was run: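 Counter-screen for direct inhibition of the luciferase enzyme by approved-drug library compounds, run at 10 nM enzyme in 50 mM Tris acetate (final). Luminescence was read within 5 min of enzyme-buffer addition and normalized to PTC124 versus DMSO (0%).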
# [3] = S16 Schwann cell viability assay (CellTiter-Glo assay) (AID 624031);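 also: cellular ATP luminescence as a viability measure; series mostly up to about 58 µM; nearly all actives have a fitted effect of over 70% in size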
# How it was run: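 Native S16 Schwann cells (rat), serum-containing medium, overnight attachment then 24 h drug exposure at 37 °C/5% CO2. CellTiter-Glo ATP signal; normalized to cell-free and vehicle wells.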
# [4] = S16 Schwann cell PMP22 intronic element firefly luciferase assay (AID 624032); also: nearly all actives have a fitted effect of over 30% in size; also: potency is read from the fitted curve at half-maximal effect
# How it was run: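 Rat S16 Schwann cells stably carrying a PMP22 intronic element-driven Fluc reporter were seeded overnight, then exposed to compounds for 24 h at 37 °C. Luminescence was normalized to PTC124 (positive control) and DMSO (0% activity).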
# [5] = S16 Schwann cell PMP22 intronic element beta-lactamase assay (AID 624044; calls by dose curve; also: nearly all actives have a fitted effect of over 15% in size)
# How it was run: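 Rat S16 Schwann cells with beta-Lac driven by a PMP22 intronic element, compound-treated 24 h at 37 °C. LiveBLAzer FRET B/G read: 460 nm normalized to potassium clavulanate vs DMSO; 535 nm FRET as viability; concentration-effect curves classified.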
# Chain of Luciferin 4-monooxygenase (Photinus pyralis) (P08659 whole entry, looked up): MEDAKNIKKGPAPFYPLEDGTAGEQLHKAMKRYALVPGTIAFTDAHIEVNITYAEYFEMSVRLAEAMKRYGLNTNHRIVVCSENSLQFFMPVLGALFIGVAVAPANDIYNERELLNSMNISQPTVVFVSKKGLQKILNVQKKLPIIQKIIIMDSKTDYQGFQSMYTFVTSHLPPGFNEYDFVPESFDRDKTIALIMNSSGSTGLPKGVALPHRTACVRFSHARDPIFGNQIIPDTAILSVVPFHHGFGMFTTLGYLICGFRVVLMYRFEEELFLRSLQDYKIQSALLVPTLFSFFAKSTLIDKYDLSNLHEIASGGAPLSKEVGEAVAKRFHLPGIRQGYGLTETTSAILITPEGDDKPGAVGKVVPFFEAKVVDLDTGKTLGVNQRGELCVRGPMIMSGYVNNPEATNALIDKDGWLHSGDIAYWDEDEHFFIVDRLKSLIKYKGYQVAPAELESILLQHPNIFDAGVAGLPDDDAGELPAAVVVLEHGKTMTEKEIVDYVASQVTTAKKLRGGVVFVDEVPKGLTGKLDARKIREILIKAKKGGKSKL
# Chain of Voltage-gated inwardly rectifying potassium channel KCNH2 (Homo sapiens) (Q12809 whole entry, looked up): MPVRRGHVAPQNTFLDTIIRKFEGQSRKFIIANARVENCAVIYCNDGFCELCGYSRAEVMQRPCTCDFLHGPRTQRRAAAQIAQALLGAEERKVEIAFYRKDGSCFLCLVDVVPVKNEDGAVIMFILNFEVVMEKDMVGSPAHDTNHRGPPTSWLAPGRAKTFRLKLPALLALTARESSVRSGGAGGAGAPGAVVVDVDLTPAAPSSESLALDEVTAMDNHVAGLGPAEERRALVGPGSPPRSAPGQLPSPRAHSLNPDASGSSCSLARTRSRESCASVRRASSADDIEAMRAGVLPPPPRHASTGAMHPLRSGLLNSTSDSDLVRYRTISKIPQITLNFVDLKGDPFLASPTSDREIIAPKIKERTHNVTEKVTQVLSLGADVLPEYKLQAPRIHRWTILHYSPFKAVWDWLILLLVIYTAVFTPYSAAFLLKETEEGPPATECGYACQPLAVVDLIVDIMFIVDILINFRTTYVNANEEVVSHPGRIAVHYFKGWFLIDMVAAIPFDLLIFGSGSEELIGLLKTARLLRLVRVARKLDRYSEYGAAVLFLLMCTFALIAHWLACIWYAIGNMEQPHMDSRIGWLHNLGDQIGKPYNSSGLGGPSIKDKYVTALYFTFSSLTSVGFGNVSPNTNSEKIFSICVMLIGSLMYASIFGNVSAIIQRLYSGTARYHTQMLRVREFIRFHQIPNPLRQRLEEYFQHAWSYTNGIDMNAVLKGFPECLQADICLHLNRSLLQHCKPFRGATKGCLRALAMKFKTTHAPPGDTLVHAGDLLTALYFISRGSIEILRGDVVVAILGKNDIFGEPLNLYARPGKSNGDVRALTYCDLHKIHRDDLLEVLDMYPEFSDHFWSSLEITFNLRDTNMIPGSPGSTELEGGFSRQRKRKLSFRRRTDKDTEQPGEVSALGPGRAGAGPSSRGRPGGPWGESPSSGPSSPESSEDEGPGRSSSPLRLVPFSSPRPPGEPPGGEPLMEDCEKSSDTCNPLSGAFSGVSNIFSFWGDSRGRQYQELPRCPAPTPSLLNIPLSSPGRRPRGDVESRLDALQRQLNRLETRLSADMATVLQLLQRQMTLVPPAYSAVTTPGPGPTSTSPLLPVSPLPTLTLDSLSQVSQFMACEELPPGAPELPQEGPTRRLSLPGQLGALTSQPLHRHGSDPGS
Compound,Potency [1],Potency [2],Potency [3],Potency [4],Potency [5]
CC(O)CO (stereo unspecified),inactive,inactive,inactive,inactive,inactive
C#CCOc1ccc2c(C)cc(=O)oc2c1,inactive,inactive,inactive,inactive,inactive
CC(C(=O)O)c1ccc(N2Cc3ccccc3C2=O)cc1 (stereo unspecified),inactive,0.181 µM (active),inactive,inactive,inactive
O=S(=O)(O)c1cc(O)c2c(N=Nc3ccc(Nc4ccccc4)c4c(S(=O)(=O)O)cccc34)cc(S(=O)(=O)O)cc2c1,inactive,32.2 µM (active),–,–,inactive
Nc1c(N=Nc2ccc(-c3ccc(N=Nc4cc(S(=O)(=O)O)c5ccccc5c4N)cc3)cc2)cc(S(=O)(=O)O)c2ccccc12,inactive,32.2 µM (active),inactive,–,inactive
CC(=O)Oc1cc(C)c(OC(C)=O)c2ccccc12,inactive,inactive,–,28.7 µM (active),inactive
CCCCCCCCCCCCCCCC(=O)OCC(COC(=O)CCCCCCCCCCCCCCC)OC(=O)CCCCCCCCCCCCCCC,inactive,inactive,inactive,inactive,inactive
